Measurements taken from PubChem BioAssay (NCI).
The panel holds about 79,000 compounds, 15% with a hit somewhere; the sample as a whole holds those more often. No stated cut-off is given here; in the data, active means growth inhibition above about 70%; inactive means the rest.

Tests used:
[1] = NCI Yeast Anticancer Drug Screen. Data for the rad50 strain (AID 155);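 further: 0% = growth of vehicle-only cultures of the same strain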; conditions: S. cerevisiae rad50 strain growth inhibition; at 50.0 µM; hits give high values
Summary of the method: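 Cells are treated with compound, grown, and their growth is then scored against vehicle-only cultures of the same repair-deficient yeast strain.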

[2] = NCI Yeast Anticancer Drug Screen. Data for the mec2-1 strain (AID 157); conditions: S. cerevisiae mec2-1 strain, at 50.0 µM, hits give high values
Summary of the method: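 Growth inhibition is read against vehicle-treated controls after compound exposure of the mec2-1 yeast strain, which is defective in DNA damage repair or cell cycle control.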

[3] = NCI Yeast Anticancer Drug Screen. Data for the sgs1 mgt1 strain (AID 161);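 further: 0% = growth of cultures given vehicle only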; conditions: S. cerevisiae sgs1 mgt1 strain, at 50.0 µM, hits give high values
Summary of the method: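 Compounds are added to genetically altered yeast, and growth is compared with cultures given vehicle alone to give percent inhibition.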

[4] = NCI Yeast Anticancer Drug Screen. Data for the cln2 rad14 strain (AID 165);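 further: 0% = growth equal to vehicle treated cultures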; conditions: S. cerevisiae cln2 rad14 strain, at 50.0 µM, hits give high values
Summary of the method: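 Growth inhibition, relative to vehicle-treated controls, is the read-out. The test organism is a yeast strain with defined genetic alterations, cln2 rad14.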

[5] = NCI Yeast Anticancer Drug Screen. Data for the bub3 strain (AID 167); conditions: S. cerevisiae bub3 mutant strain, at 50.0 µM, hits give high values
Summary of the method: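 Part of a panel of yeast mutants defective in DNA damage repair or cell cycle regulation. Each strain is grown with compound, and inhibition is calculated relative to solvent-treated cultures.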

[6] = NCI Yeast Anticancer Drug Screen. Data for the mlh1 rad18 strain (AID 175); conditions: S. cerevisiae mlh1 rad18 strain growth inhibition; at 50.0 µM; hits give high values
Summary of the method: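 Cells of a genetically altered yeast strain, deficient in DNA damage repair, were treated with compound. Their growth was then compared with that of vehicle-treated cultures to give inhibition.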

Measured: growth inhibition

CCCCN(CCCC)c1ccc(S(=O)(=O)c2ccc(N(CCCC)CCCC)cc2)cc1
inactive: [1] 19.1% | [2] 4.95% | [3] 9.4% | [4] 30.4% | [5] -2.35% | [6] 18.6%

CCC(Cc1cnc2nc(N)nc(N)c2n1)c1ccc(C(=O)NC(CCC(=O)O)C(=O)O)cc1 (stereo not drawn)
inactive: [1] -9.3% | [2] 18.9% | [3] 1.8% | [4] -12.2% | [5] -22.8% | [6] -14.5%

CCOC(=O)/C(O)=C(/C=NC(=S)c1ccncc1)C(=O)OCC
inactive: [1] -28.2% | [2] -29.8% | [3] -15.3% | [4] -6.45% | [5] -13.8% | [6] -31%

O=C(O)c1ccc[n+](Cc2ccccc2)c1
inactive: [1] 4.9% | [2] 12.6% | [3] -5.15% | [4] -8.2% | [5] -5.95% | [6] 2.15%

CC(=O)Nc1ccc(C(=O)NN2C(=O)C(Cl)C2c2ccc([N+](=O)[O-])cc2)cc1 (stereo not drawn)
inactive: [1] -0.05% | [2] 19.6% | [3] -2.05% | [4] 1.45% | [5] -24.4% | [6] 8.3%

C[N+]1(C)CCC(c2ccccc2)(c2ccccc2)/C(=C2/C(=O)C(c3ccccc3)(c3ccccc3)CC[N+]2(C)C)C1
inactive: [1] -4.55% | [2] -7.9% | [3] 0.75% | [4] 35% | [5] -32% | [6] -20.8%

O=c1[nH]c2cc(Cl)ccc2nc1/C=C(\O)c1ccccc1
inactive: [1] 1.35% | [2] -18.9% | [3] -5.9% | [4] 4.55% | [5] -19.1% | [6] 20.1%

CC(C)(C)c1ccc(C(O)(c2ccc(C(C)(C)C)cc2)c2ccc(C(C)(C)C)cc2)cc1
inactive: [1] 12.8% | [2] -3.85% | [3] -22.2% | [4] 8.25% | [5] -19.9% | [6] -34.3%

Cc1cc(Cc2cccc3ccccc23)nc2c1ccc1ccccc12
inactive: [1] 0.85% | [2] -11.2% | [3] 12.2% | [4] 11% | [5] -13.9% | [6] 17.6%

O=S(c1ccccc1)[C@H]1CC2C3CC4C2C4C31 (stereo partly drawn)
inactive: [1] 2.3% | [2] 4.7% | [3] -1.7% | [4] 4.45% | [5] 19.9% | [6] 17.9%

CC1C[P+](c2ccccc2)(c2ccccc2)Cc2ccccc21 (stereo not drawn)
inactive: [1] 3.4% | [2] 9.75% | [3] -8.25% | [4] -13.4% | [5] -1.85% | [6] 4.6%

O=C(O)C(Oc1ccc(Cl)cc1Cl)C(Oc1ccc(Cl)cc1Cl)C(=O)O (stereo not drawn)
inactive: [1] -3.95% | [2] -4.1% | [3] -9.95% | [4] -15.5% | [5] 1.75% | [6] 3.75%

NCCc1ccc(O)c(O)c1
inactive: [1] -4.4% | [2] -4.2% | [3] -1.55% | [4] 4.25% | [5] -1.45% | [6] 1.85%

CCCC1(CCC)OC(=O)C(CC)(CC)C(=O)O1
inactive: [1] -10.8% | [2] -3.2% | [3] -1.6% | [4] -23.2% | [5] 14.1% | [6] -6%

COc1cc2c(c(OC)c1OC)-c1ccc(SC)c(=O)cc1[C@@H](NC(=O)C(F)(F)F)CC2
inactive: [1] 11.1% | [2] -53.7% | [3] -18.1% | [4] -13.8% | [5] -12.7% | [6] -4.75%

Clc1ccccc1C=NC1CCCCC1
inactive: [1] -5.1% | [2] -12.2% | [3] -0.3% | [4] -1.15% | [5] -5.85% | [6] -3.1%

C(/C=N/NC1=NCCCN1)=N\NC1=NCCCN1
inactive: [1] -3.5% | [2] -15.2% | [3] -14.6% | [4] 10.9% | [5] -33.1% | [6] -14.2%

CC(C#N)NCc1ccc(C(C)NC(C)C#N)cc1 (stereo not drawn)
inactive: [1] 4.5% | [2] 2.15% | [3] -43.8% | [4] -26.1% | [5] -10.8% | [6] -15.7%
